PubChem BioAssay (NCI)
The panel holds about 83,000 compounds, 20% with a hit somewhere; the sample as a whole holds those more often.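 For each line, cells grew in 96-well plates with the test compound present at a single concentration for 48 hours.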 Unmarked numbers belong to inactive results. The source made the active and inactive calls. How the source made its calls: active means growth percent below 10; inactive means the rest.

Tests used:
Assay in all cases: NCI-60 one-dose screen, 48 h (100 = growth as untreated, 0 = no growth, -100 = all killed)
Details in all cases: 10 µM unless noted
[1] = test system: T-47D breast
[2] = test system: BT-549 breast
[3] = test system: MDA-MB-435 melanoma
[4] = test system: SW-620 colon
[5] = test system: MCF7 breast
[6] = test system: HCT-116 colon
[7] = test system: HCC-2998 colon
[8] = test system: KM12 colon

| Structure (SMILES) | growth [1] | growth [2] | growth [3] | growth [4] | growth [5] | growth [6] | growth [7] | growth [8] |
| --- | --- | --- | --- | --- | --- | --- | --- | --- |
| CCN1C(=O)N(CC)C2C1NN=c1s/c(=C\c3cnc(C)n3C)c(=O)n12 (configuration not stated) | 24.9% | 50.1% | -69.1% (active) | 9.38% (active) | 14.5% | 23.2% | 45.6% | 16.1% |
| Cc1ccc(C)c(/C=C2\CN(C(=O)OC(C)(C)C)C/C(=C\c3cc(C)ccc3C)C2=O)c1 | 61.4% | 85.5% | -9.21% (active) | 18.5% | 23.3% | -16.7% (active) | 52.2% | 16.7% |
| COc1ccc(C(O)c2cc3c(N)c(C(=O)Nc4cccc(Cl)c4C)sc3nc2C)cc1 (configuration not stated) | 30.5% | 17.7% | -29.5% (active) | 17.9% | 17% | 6.73% (active) | 5.81% (active) | 6.49% (active) |
| CCNc1nc(O)c(/C=C2\C=Nc3ncccc32)s1 | -9.7% (active) | -50.4% (active) | -0.802% (active) | 6.52% (active) | 3.97% (active) | 3.99% (active) | 10.2% | 6.24% (active) |
| CCN1C(=O)N(CC)C2C1NC(=S)N2/N=C/c1ccc(C(F)(F)F)cc1 (configuration not stated) | 74.7% | 71% | 4.45% (active) | 55.3% | 33.2% | 54.9% | 74% | 56% |
| CCc1ccc(CCC(=O)Nc2ncc(Cc3cc(Cl)ccc3Cl)s2)o1 | 44% | 36.4% | -42.6% (active) | 24.1% | 14% | 17.5% | 19.7% | 20.3% |
| CCn1cc(CNc2ccc(C(=O)Nc3cc4cc(OC)c(OC)cc4c(C)n3)cc2)cn1 | -3.23% (active) | 24.6% | 10.5% | 75.3% | 46.6% | 46.8% | 87.8% | 33.3% |
| Cc1ccc(S(=O)(=O)OCCCOS(=O)(=O)c2ccc(C)cc2)cc1 | 99.3% | 96.2% | 101% | 103% | 91.2% | 94.1% | 99.7% | 99.1% |
| Clc1ccc(-c2cc(-c3ccccc3)nc(NCCNc3ccnc4cc(Cl)ccc34)n2)cc1 | 11.8% | 88.3% | -56.9% (active) | -63% (active) | -76.8% (active) | -79.4% (active) | -88.9% (active) | -5.53% (active) |
| O=c1ccc(=O)n(-c2nc(-c3ccc([N+](=O)[O-])cc3)cs2)[nH]1 | 98.5% | 98.5% | 99.1% | 101% | 90.1% | 95.2% | 106% | 99.6% |
| COC(=O)CCC/C=C\C[C@H]1C=CC(=O)/C1=C/C[C@@H](O)C/C=C\CC(F)(F)F | 2.7% (active) | -18.3% (active) | 4.2% (active) | -36% (active) | 4.67% (active) | -61.4% (active) | -68.7% (active) | -31.7% (active) |
| c1ccc(CCNc2c3ccccc3nc3ccccc23)cc1 | 48.9% | 73.6% | 55.3% | 28.3% | 12.2% | 16.5% | 41.4% | 57.4% |
| CCCCCCCC/C=C\CCCCCCCCOc1ccc(CC(=O)NCC[N+]2(C)CCOCC2)cc1 | 84.2% | 78.1% | 89.1% | 81.2% | 81.7% | 73.8% | 56.2% | 51.3% |
| Cc1ccc2c(-c3nnc(N)s3)cc(=O)oc2c1C | 72.9% | 101% | 96.1% | 97.8% | 93.4% | 95.6% | 113% | 105% |
| COc1cc(Cl)c(C)cc1NC(=O)c1cc2ccccc2cc1O | 11.5% | 22.9% | 3.68% (active) | 21.2% | 17.2% | 4.6% (active) | 17% | 9.32% (active) |
| COc1ccc(CNc2c3ccccc3nc3ccccc23)c(OC)c1 | 52.9% | 66.7% | 38.7% | 20.7% | 14.5% | 12.8% | 35.6% | 54.3% |
| Cc1nc2cc(O)c(O)cc2cc1Oc1ccc(NC(=O)Nc2ccc(Cl)c(Cl)c2)cc1 | 62.2% | 82.2% | 54.2% | 49.3% | 76.2% | 44.6% | 93.4% | 74.6% |
| CC(=O)c1sc2sc(C(C)=O)c(C)c2c1C | 89% | 105% | 102% | 102% | 73.1% | 83.1% | 102% | 107% |
| CN(C)CCCNC(=O)c1cncnc1Nc1ccc(OCc2cccc(F)c2)c(Cl)c1 | -17% (active) | 53.6% | -88.6% (active) | -67.7% (active) | -44% (active) | -82% (active) | 6.05% (active) | -32.1% (active) |
| O=c1cc(-c2ccccc2)[nH]c2ncc(-c3ccc(F)cc3)n12 | 74.3% | 64.1% | -12% (active) | 40.3% | 57.8% | 51.3% | 75.6% | 44.4% |
| O=C(N=Nc1c(O)[nH]c2ccccc12)Nc1ccc(F)cc1 | 66.2% | 89.6% | 98.3% | 89.4% | 71.3% | 82% | 100% | 85.5% |
| CCCCNC(=O)Oc1ccc(/C(=C(/C)Cc2ccc(OC)cc2)c2ccc(OCCN3CCCCC3)cc2)cc1 | 37.9% | 81.9% | 67.8% | 77.4% | 26.9% | 41.8% | 75.5% | 73.6% |
| C=C(C)[C@@H]1CCC[C@]2(C(=O)N3CCN(C)CC3)CC[C@]3(C)[C@@H](CC[C@@H]4[C@@]5(C)CC/C(=N\NC(=O)c6ccncc6)C(C)(C)[C@@H]5CC[C@]43C)[C@@H]12 | 87.7% | 105% | 81.8% | 81.2% | 50.7% | 97.8% | 105% | 85.4% |
| O=C(CSc1nnc(-c2cc(-c3ccccc3)nc3ccccc23)n1-c1ccccc1)Nc1ccc(C(=O)/C=C/c2ccc(Cl)cc2)cc1 | 73.8% | 92.4% | 96.5% | 93.3% | 78.5% | 86.5% | 100% | 75.4% |
| C=C1C(=O)O[C@H]2[C@H]1CC/C(COC(=O)c1cc3cc(Cl)ccc3[nH]1)=C\CC[C@@]1(C)O[C@@H]21 | -68.2% (active) | -47.4% (active) | -91.7% (active) | -53.1% (active) | -71.7% (active) | -70.4% (active) | -70.5% (active) | -59.8% (active) |
| CC[C@]12C=CCN3CC[C@@]4(c5ccc(OC)cc5N(C)[C@H]4[C@@](O)(C(=O)OC)[C@@H]1OC(=O)CCC[P+](c1ccccc1)(c1ccccc1)c1ccccc1)[C@@H]32 | 1.08% (active) | 11% | -21.6% (active) | 17.4% | -3.34% (active) | 8.72% (active) | -22.5% (active) | -27.2% (active) |
| O=S1(=O)C=C(c2ccccc2)C(c2ccccc2)=C1 | -63.4% (active) | 79.6% | 25.4% | -82.9% (active) | 6.2% (active) | -74.8% (active) | 15.5% | 16.5% |
| COC(=O)c1c2c(c(C)[n+]([O-])c1C)C(=O)C(NCc1cccc(Cl)c1)=CC2=O | 6% (active) | 49.3% | -68.5% (active) | 7.1% (active) | -36% (active) | 1.18% (active) | 15.3% | 17.7% |
| CN1CCN(CC(=O)Nc2ccc3ncnc(Nc4ccc(Oc5cccc(C(F)(F)F)c5)c(Cl)c4)c3c2)CC1 | 44.4% | 73.1% | -86% (active) | -68% (active) | -51.3% (active) | 6.69% (active) | -5.89% (active) | 23.5% |
